# Results filed as inconclusive are left out. Activity calls are given as the source filed them. The call rests on the fitted dose curve.
# Test: qHTS assay to identify small molecule agonists of the AP-1 signaling pathway - cell viability counter screen (AID 1159525); further: nearly all actives have a fitted effect of over 55% in size
# Conditions: ME-180 (cervical carcinoma) AP-1-bla cells viability, ATP luminescence, 5 h; series mostly up to 76.8 µM; viability change, negative = cytotoxic: at the top concentration
# Summary of the method: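 AP-1-bla ME-180 cells in Opti-MEM with 0.5% dialyzed FBS, compound exposure 5 h at 37 C in 15-point titration. Viability read in the same wells as ATP content by CellTiter-Glo luminescence, normalised to tetra-n-octylammonium bromide and DMSO controls.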
row,Compound,"viability change, negative = cytotoxic"
1,CCOc1cc([N+](=O)[O-])c(OCC)cc1N1CCOCC1,1.45% (inactive)
2,O=S(O)(O)=S,1.76% [at 6.97 µM] (inactive)
3,CCO[Si](CCCS)(OCC)OCC,2.72% (inactive)
4,N[C@@H](COP(=O)(O)O)C(=O)O,11.4% [at 15.8 µM] (inactive)
5,Brc1ccc(-c2ccccc2)cc1,-5.05% (inactive)
6,CCCCC(CC)COCCO (centres undefined),0.383% (inactive)
7,Nc1nnc(-c2cccc(Cl)c2Cl)c(N)n1,8.39% [at 35.3 µM] (inactive)
8,COc1nccnc1NS(=O)(=O)c1ccc(N)cc1,0.539% [at 35.3 µM] (inactive)
9,CC1=CCC(C(C)C)=CC1,-6.3% (inactive)
10,CCCOC(=O)C(C)O (centres undefined),-16.1% (inactive)
11,CCOCCOCCOCC,1.45% (inactive)
12,COc1ccc(-c2cc(=O)c3c(O)cc(O[C@@H]4O[C@H](CO[C@@H]5O[C@@H](C)[C@H](O)[C@@H](O)[C@H]5O)[C@@H](O)[C@H](O)[C@H]4O)cc3o2)cc1O,-0.827% [at 35.3 µM] (inactive)
13,Cc1c(I)c(=O)n(-c2ccccc2)n1C,3.93% [at 35.3 µM] (inactive)
14,CCCCCCCCSCC,-0.809% (inactive)
15,CCC(C=O)CC,0.204% (inactive)
16,COc1cc(NS(=O)(=O)c2ccc(N)cc2)nc(OC)n1,1.77% [at 35.3 µM] (inactive)
17,CCN(CC)CC(=O)Nc1c(C)cccc1C,4.42% [at 35.3 µM] (inactive)
18,NC(CO)C(=O)NNCc1ccc(O)c(O)c1O (centres undefined),5.93% [at 35.3 µM] (inactive)
19,CCCCCCCCCCl,-25.2% (inactive)
20,CCOC(=O)c1ncn2c1CN(C)C(=O)c1cc(F)ccc1-2,-4.47% [at 35.3 µM] (inactive)
21,N[C@@H](CCC(=O)N[C@@H](CS)C(=O)NCC(=O)O)C(=O)O,4.13% [at 15.8 µM] (inactive)
22,Cc1cc(C(C)(C)C)c(O)c(C)c1CC1=NCCN1,-0.27% [at 35.3 µM] (inactive)
23,O=C(O)Cc1ccc(Cl)cc1Cl,-0.809% (inactive)
24,O=C(OCc1ccccc1)C(=O)OCc1ccccc1,-2.1% (inactive)
